Measurements taken from the supplement of paper PMC4709259.
Counter-ions that a name gives are not always drawn. ± gives the standard deviation.

Legend:
Jurkat [1] = experiment: mean cell size (FSC-A) relative to DMSO control (fraction of control); higher = larger cells; conditions: 48 h
Procedure, shortened: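 Jurkat cells at 600 cells/µl were incubated for 1 h and then treated for 48h with the Enzo Screen-Well FDA Approved Drug Library v2.0 at 25µM, with DMSO at 0.9% (v/v) final. Compounds that reduced counts below 20% of controls were retested in 10-fold dilutions down to 25nM. Cell count and mean cell size, taken as forward scatter area, were measured by flow cytometry relative to solvent-only controls. Each plate carried 6-12 controls, and values are means of 3 biological replicates.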

Jurkat [2] = experiment: cell count relative to DMSO control (fraction of control); higher = more cells (less growth inhibition); conditions: 48 h

## Cc1[nH]c(=O)c(C#N)cc1-c1ccncc1 [Milrinone] (concentration: 25 µM)
Jurkat [1]
  mean cell size: 0.919 ± 0.051
Jurkat [2]
  cell count: 0.361 ± 0.085

## CO[C@H]1/C=C/O[C@@]2(C)Oc3c(C)c(O)c4c(O)c(c(/C=N/N5CCN(C)CC5)c(O)c4c3C2=O)NC(=O)/C(C)=C\C=C\[C@H](C)[C@H](O)[C@@H](C)[C@@H](O)[C@@H](C)[C@H](OC(C)=O)[C@@H]1C [Rifampin (Rifampicin)] (concentration: 25 µM)
Jurkat [1]
  mean cell size: 0.964 ± 0.0034
Jurkat [2]
  cell count: 0.765 ± 0.035

## O=C(CCCN1CC=C(n2c(=O)[nH]c3ccccc32)CC1)c1ccc(F)cc1 [Droperidol] (concentration: 25 µM)
Jurkat [1]
  mean cell size: 0.962 ± 0.032
Jurkat [2]
  cell count: 0.812 ± 0.095

## CCC(=O)OC(OP(=O)(CCCCc1ccccc1)CC(=O)N1C[C@H](C2CCCCC2)C[C@H]1C(=O)O)C(C)C (some centres not stated) [Fosinopril·Na] (concentration: 25 µM)
Jurkat [1]
  mean cell size: 0.974 ± 0.054
Jurkat [2]
  cell count: 0.562 ± 0.12

## COc1cc(Cc2cnc(N)nc2N)cc(OC)c1OC [Trimethoprim] (concentration: 25 µM)
Jurkat [1]
  mean cell size: 0.969 ± 0.039
Jurkat [2]
  cell count: 0.457 ± 0.11

## Cn1nnc2c(C(N)=O)ncn2c1=O [Temozolomide] (concentration: 25 µM)
Jurkat [1]
  mean cell size: 0.959 ± 0.052
Jurkat [2]
  cell count: 0.543 ± 0.12

## CCC1=C[C@@H]2CN(C1)Cc1c([nH]c3ccccc13)[C@@](C(=O)OC)(c1cc3c(cc1OC)N(C)[C@H]1[C@@](O)(C(=O)OC)[C@H](OC(C)=O)[C@]4(CC)C=CCN5CC[C@]31[C@@H]54)C2 [Vinorelbine] (concentration: 250 nM)
Jurkat [1]
  mean cell size: 0.941 ± 0.031
Jurkat [2]
  cell count: 0.559 ± 0.048

## O=C(O)COCCN1CCN(C(c2ccccc2)c2ccc(Cl)cc2)CC1 (configuration not stated) [Cetirizine 2HCl] (concentration: 25 µM)
Jurkat [1]
  mean cell size: 0.962 ± 0.032
Jurkat [2]
  cell count: 1.01 ± 0.12

## CC(C)(C)NC(=O)[C@H]1CC[C@H]2[C@@H]3CC[C@H]4NC(=O)C=C[C@]4(C)[C@H]3CC[C@]12C [Finasteride] (concentration: 25 µM)
Jurkat [1]
  mean cell size: 0.978 ± 0.046
Jurkat [2]
  cell count: 0.684 ± 0.12

## COc1cccc2c1C(=O)c1c(O)c3c(c(O)c1C2=O)C[C@@](O)(C(C)=O)C[C@@H]3O[C@H]1C[C@H](N)[C@H](O)[C@H](C)O1 [Daunorubicin·HCl] (concentration: 25 nM)
Jurkat [1]
  mean cell size: 1.04 ± 0.037
Jurkat [2]
  cell count: 0.711 ± 0.11

## CC(C(=O)O)c1ccc(-c2ccccc2)c(F)c1 (configuration not stated) [Flurbiprofen] (concentration: 25 µM)
Jurkat [1]
  mean cell size: 0.974 ± 0.032
Jurkat [2]
  cell count: 0.881 ± 0.083

## Cc1c(-c2ccccc2)oc2c(C(=O)OCCN3CCCCC3)cccc2c1=O [Flavoxate·HCl] (concentration: 25 µM)
Jurkat [1]
  mean cell size: 1.01 ± 0.057
Jurkat [2]
  cell count: 1.01 ± 0.062

## Cn1cnc([N+](=O)[O-])c1Sc1ncnc2[nH]cnc12 [Azathioprine] (concentration: 25 µM)
Jurkat [1]
  mean cell size: 1.02 ± 0.036
Jurkat [2]
  cell count: 0.782 ± 0.088

## CCOC(=O)[C@H](CCc1ccccc1)N[C@@H](C)C(=O)N1Cc2ccccc2C[C@H]1C(=O)O [Quinapril·HCl] (concentration: 25 µM)
Jurkat [1]
  mean cell size: 0.998 ± 0.022
Jurkat [2]
  cell count: 1.01 ± 0.11

## COc1cc([C@@H]2c3cc4c(cc3[C@@H](O[C@@H]3O[C@@H]5CO[C@@H](c6cccs6)O[C@H]5[C@H](O)[C@H]3O)[C@H]3COC(=O)[C@H]23)OCO4)cc(OC)c1O [Teniposide] (concentration: 25 nM)
Jurkat [1]
  mean cell size: 1.25 ± 0.033
Jurkat [2]
  cell count: 0.478 ± 0.044

## CN1CCC(=C2c3ccccc3CC(=O)c3sccc32)CC1 [Ketotifen Fumarate] (concentration: 25 µM)
Jurkat [1]
  mean cell size: 0.96 ± 0.017
Jurkat [2]
  cell count: 0.856 ± 0.071

## OC(CNCC(O)C1CCc2cc(F)ccc2O1)C1CCc2cc(F)ccc2O1 (configuration not stated) [Nebivolol·HCl] (concentration: 25 µM)
Jurkat [1]
  mean cell size: 1.15 ± 0.094
Jurkat [2]
  cell count: 0.483 ± 0.11

## COc1ccc2c3c1O[C@H]1C[C@@H](O)C=C[C@@]31CCN(C)C2 [Galantamine·HBr] (concentration: 25 µM)
Jurkat [1]
  mean cell size: 0.976 ± 0.01
Jurkat [2]
  cell count: 0.701 ± 0.14

## CC1(C)O[C@@H]2C[C@H]3[C@@H]4CCC5=CC(=O)CC[C@]5(C)[C@@]4(F)[C@@H](O)C[C@]3(C)[C@]2(C(=O)CCl)O1 [Halcinonide] (concentration: 25 µM)
Jurkat [1]
  mean cell size: 0.914 ± 0.03
Jurkat [2]
  cell count: 0.883 ± 0.12

## CCC(=O)O[C@]1(C(=O)SCF)[C@H](C)C[C@H]2[C@@H]3C[C@H](F)C4=CC(=O)C=C[C@]4(C)[C@@]3(F)[C@@H](O)C[C@@]21C [Fluticasone Propionate] (concentration: 25 µM)
Jurkat [1]
  mean cell size: 0.967 ± 0.015
Jurkat [2]
  cell count: 1.06 ± 0.053

## CC(=O)Oc1ccccc1C(=O)Nc1ncc([N+](=O)[O-])s1 [Nitazoxanide] (concentration: 2.5 µM)
Jurkat [1]
  mean cell size: 0.9325 ± 0.0054
Jurkat [2]
  cell count: 0.862 ± 0.091
